Screening results (PubChem BioAssay)
This excerpt belongs to a sample that is enriched for hits.
RE007 growth inh: less growth of the S. pombe RE007 Vpr strain | S. pombe RE007 Vpr strain, BacTiter-Glo ATP luminescence, 24 h | Potency, µM (doses to about 92.2 µM), most hits filed as inhibitors | 0.21% of 360,000 active; active means well fitted falling curve with a large enough effect; inconclusive means small, poorly fitted or top-dose-only effect; inactive means no such curve, though single readings can be large or run the other way; further: nearly all actives have a fitted effect of over 50% in size
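Fission yeast RE007 carrying one integrated HIV-1 vpr copy, seeded at OD 0.01 in PMG+AL medium with 23 nL pinned compound. Grown 24 h at 30 degrees; viability read by BacTiter-Glo luminescence after 5 min.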
LmPK inhibitor: LmPK (Leishmania mexicana) enzyme inhibition; Q27686; purified LmPK, Kinase-Glo ATP luminescence, 1 h; Potency, µM (series often up to 57.5 µM), most hits filed as inhibitors; 0.37% of 290,000 active
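Screened at intermediate enzyme activity to detect both inhibitors and activators: LmPK at 0.1 nM, with a 0.5 nM enzyme column as activation reference. PEP 0.5 mM, ADP 0.1 mM; ATP detected by luminescence after 1 h.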
Tb PYK inh: blocks Trypanosoma brucei pyruvate kinase; Q57TT1; TbPYK enzyme, Kinase-Glo Plus ATP luminescence, 45 min; Potency, µM (top dose mostly 76.8 µM), actives largely listed as inhibitors; 0.12% of 410,000 active; AID 624173; further: nearly all actives have a fitted effect of over 50% in size
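T. brucei PYK with substrate was exposed to pin-transferred compounds across a concentration series, then started with 130 uM ADP (final). After 45 min at room temperature, Kinase-Glo Plus luminescence was read, normalized and curve-fitted.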
Shiga inhibitor: blocks Shiga toxin action in Vero cells; Vero cells, Shiga toxin protein synthesis inhibition reporter; inhibition, % at 38.7 µM; 9.2% of 290,000 active; AID 2315; in the data active means inhibition mostly above about 28%, no sharp cut-off; inactive means mostly below about 43%
Giardia FBPA inh: Giardia lamblia aldolase inhibition; 0.71% of 290,000 active; A8B2U2; AID 2451; purified Giardia FBPA; Potency, µM (doses to about 59.6 µM), usual class: inhibitors; further: nearly all actives have a fitted effect of over 55% in size
Target sequence (A8B2U2 whole entry, looked up): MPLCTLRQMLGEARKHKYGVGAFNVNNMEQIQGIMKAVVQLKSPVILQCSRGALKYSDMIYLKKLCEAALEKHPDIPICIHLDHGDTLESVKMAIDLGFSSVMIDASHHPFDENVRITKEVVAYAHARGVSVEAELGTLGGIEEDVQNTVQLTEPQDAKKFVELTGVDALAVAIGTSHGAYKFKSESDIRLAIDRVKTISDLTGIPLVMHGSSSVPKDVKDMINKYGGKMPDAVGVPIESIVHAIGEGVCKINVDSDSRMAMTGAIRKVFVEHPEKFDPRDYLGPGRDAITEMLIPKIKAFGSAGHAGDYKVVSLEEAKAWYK
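Giardia FBPA (40 nM reagent) was preincubated 10 min at RT with compound (up to 57.5 uM final), then substrate plus GAPDH/TPI/NAD/arsenate coupling system with diaphorase/resazurin was added; resorufin fluorescence (525/598 nm) was read after 20 min.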
CHX counter: counter-screen hit for Shiga toxin inhibitors, cycloheximide; max response, %; cell reporter, cycloheximide protein synthesis inhibition counterscreen; AID 2314; 12% of 300,000 active; in the data active means max response mostly above about 13%, no sharp cut-off; inactive means mostly below about 14%; further: read at 38.3 µM for the half of the compounds with a filed dose
Numbers stand for hits; - = inactive; ? = inconclusive; . = no result given; [ ] = another dose, or the depositor's remark. Unless noted, the call rests on the fitted dose curve; in most records, active means well fitted curve in the direction sought with a large enough effect; inconclusive means small, poorly fitted or top-dose-only effect, or another doubt; inactive means no such curve, though single readings can be large; an effect the other way counts as inactive or inconclusive.

SMILES	RE007 growth inh	LmPK inhibitor	Tb PYK inh	Shiga inhibitor	Giardia FBPA inh	CHX counter
Cn1cc(CNC(=O)c2ccc3nc(Cc4ccccc4F)oc3c2)cn1	-	-	-	89	.	59
CC(C)(C)C(=O)Nc1ccc2nc(SCc3ccccc3)sc2c1	.	.	-	.	.	.
CC(OC(=O)/C=C/c1ccccc1)C(=O)Nc1ccc2c(c1)OCCO2 (configuration not stated)	-	.	-	.	.	.
COc1cccc(OC)c1C(=O)Nc1nc(COc2ccccc2)cs1	-	-	-	-	-	-
COc1ccc2nc3sc(C(=O)NCCc4ccc(Cl)cc4)cc3cc2c1	.	.	-	.	.	.
O=C(CCCOc1ccc(Cl)cc1Cl)Nc1ccccc1C(=O)O	-	-	-	84.0	-	42.5
Cn1cccc1C(=O)N1CCC2(CC1)CCN(c1ccccn1)CC2	.	.	-	.	-	.
O=C(O)CC/C(=C\c1ccc(N2CCOCC2)c([N+](=O)[O-])c1)c1nc2ccccc2s1	-	-	-	-	-	10.9
Cc1ccc2nc(NCc3ccccc3)[nH]c2c1	-	-	-	91	-	34
Nn1c(SC/C=C/c2ccccc2)nnc1-c1ccncc1	-	-	-	-	-	-
O=C(Nc1ccc(Cl)cc1)OCc1ccccn1	-	-	-	78	-	29
COc1ncccc1-c1nnn(-c2ccc(Cl)c(Cl)c2)n1	-	-	-	-	-	18.0
CCOC(=O)c1ccc(NC(=O)CC2OCCN(CC)C2=O)cc1 (configuration not stated)	4.5µM	-	-	-	-	-
Cc1cccc(Nc2n[nH]c(=S)s2)c1C	-	-	?	-	-	-
O=C(Nc1cccc(F)c1)N1CCCC2(CCN(S(=O)(=O)c3ccccc3)CC2)C1	.	.	-	.	-	.
C1=C(CCNc2ncnc3c2[nH]c2ccccc23)CCCC1	-	-	-	116	-	26
Cc1ccccc1OCCOC(=O)c1c(-c2ccccc2)noc1C	-	-	-	-	-	-
Oc1[nH]c2ccccc2c1N=Nc1nncc2ccccc12	-	?	-	60	-	35
COc1ccccc1NS(=O)(=O)c1cc2c(cc1Cl)NC(=O)CO2	.	.	-	.	.	.
CCc1nnc(NC(=O)C2Cc3ccccc3C(=O)O2)s1 (configuration not stated)	-	-	-	-	-	-
O=C(c1ccccc1Cl)N(Cc1ccco1)c1ccccn1	.	.	-	.	.	.
CCCN(CCC)CC(O)Cn1cc(/C=C/C(=O)c2ccc(OCC)cc2)c2ccccc21 (configuration not stated)	.	.	-	.	.	.
Nc1ncnc2nc(Cl)[nH]c12	.	.	.	.	-	.
COc1ccc(CNC(=O)c2cc(-c3ccc(OC)c(OC)c3)nc3n[nH]c(-c4ccc(C)cc4)c23)cc1	.	.	-	.	.	.
COC(=O)COc1ccc(S(=O)(=O)Nc2ccc3c(c2)OCO3)cc1	-	-	-	-	-	-
SMILES	RE007 growth inh	LmPK inhibitor	Tb PYK inh	Shiga inhibitor	Giardia FBPA inh	CHX counter
COc1ccccc1NC(=S)N/N=C/c1ccc(O)cc1	-	-	-	40	-	69
Cc1ccccc1C(=O)NCC(=O)N1CCN(c2ccccn2)CC1	-	.	-	.	.	.
COc1cccc2cc(C(=O)N3CCN(c4cc(C)ccc4C)CC3)c(=O)oc12	.	.	-	.	.	.
CCOC(=O)c1oc2c(c1C)-c1nn(Cc3ccc(Cl)cc3)cc1CC2	.	.	-	.	.	.
CC(=O)c1cccc(NC(=O)CNC(=O)c2cc3ccccc3o2)c1	-	-	-	-	.	-
Nc1nnc(SCC(=O)c2ccc3ccccc3c2)s1	-	-	-	151	-	85
CCCCCCC(=O)Cc1cc(OC)c(OC)cc1/C=C(/C(C)=O)C(=O)OC	.	.	.	.	-[12.9 µM]	.
Cc1ccc(C(=O)CSc2nccn2-c2ccccc2)cc1	-	-	-	143	-	49
C/C(=N\Nc1nnc(C)c(=O)[nH]1)C(=O)O	-	-	-	-	3.5µM	-
COc1cc(NC(=O)C(C)C)ccc1NC(=O)c1cc2ccccc2o1	-	-	-	40	-	24
O=C(CSc1nnc(-c2ccco2)o1)c1ccccc1Cl	-	-	-	-	-	17
CC1=C(C(=O)O)N2C(=O)[C@@H](NC(=O)[C@H](N)C3=CCC=CC3)[C@H]2SC1	.	.	-	.	.	.
Cc1cccc(C)c1NC(=O)CNC(=O)Cc1c[nH]c2ccccc12	-	.	-	.	.	.
O=C(NCCO)C(=O)Nc1c2c(nn1-c1ccc(F)cc1)CSC2	.	.	-	.	.	.
COc1ccc(-c2nnc(-c3ccc(Br)o3)o2)cc1OC	-	-	-	-	-	11
Cc1ccc(-c2nc3ncccc3o2)cc1NC(=O)c1ccc(-c2cccc(Cl)c2C)o1	.	.	-	.	.	.
CN1CCN(c2ccc(C(N)=O)cc2[N+](=O)[O-])CC1	-	-	-	-	-	-
COC(=O)CCCN1C(=O)c2cccc3cccc(c23)C1=O	-	-	-	-	-	24.4
CCOC(=O)c1ccc(COC(=O)c2cc3ccccc3oc2=O)o1	-	-	-	-	-	28
Cn1c(=O)n(C)c2cc(N3CCOCC3)c(NC(=O)c3ccc(C(C)(C)C)cc3)cc21	.	.	-	.	.	.
O=C(c1ccc(COc2ccccc2Br)cc1)N1CCCCCC1	-	-	-	60	-	31
CC(=O)c1ccc(N2C(=O)NC3(CCCCC3)C2=O)cc1	-	-	-	74	-	14
COC(=O)c1nn(-c2ccc(-c3ccccc3)cc2)cc1O	-	16µM	-	-	-	29
CCC(NC(=O)Nc1nnc(C(F)(F)F)s1)(C(F)(F)F)C(F)(F)F	-	-	-	-	-	-
CC(C)(C)c1csc(NC(=O)CS(=O)(=O)c2ccccc2)n1	-	-	-	126.6	-	38.8
SMILES	RE007 growth inh	LmPK inhibitor	Tb PYK inh	Shiga inhibitor	Giardia FBPA inh	CHX counter
CC(C)CC(=O)Nc1ccc2oc(-c3cccnc3)nc2c1	-	-	-	-	-	26.5
Cc1ccc2nc(NC(=O)CCn3cccc3)sc2c1	-	-	-	53	-	22
O=C(Nc1ccc(F)cc1)c1ccc2nc[nH]c2c1	-	-	-	46	-	30
COc1ccc(S(=O)(=O)Nc2cccc(-c3ccc(N4CCCCCC4)nn3)c2)cc1OC	-	-	-	40	.	35
COc1ccc(C2SCCN2C(=S)Nc2ccc(Cl)cc2)cc1 (configuration not stated)	-	-	-	-	-	29
C=CCC1C=CC(Oc2ccc(OC)cc2)C(COC(=O)c2ccc(Br)cc2)O1 (configuration not stated)	.	.	.	.	-[12.9 µM]	.
Nc1nc(SCC(=O)NCc2ccccc2)n[nH]1	-	-	-	-	-	-
Cc1ccnc(NC(=O)Cc2ccc([N+](=O)[O-])cc2)c1	-	-	-	-	-	19
CC(=O)OC[C@@H]1O[C@H](C/C=N\OCC[C@H]2C=C[C@H](OC(C)=O)[C@@H](COC(C)=O)O2)C=C[C@@H]1OC(C)=O	.	.	.	.	-[12.9 µM]	.
